Inconclusive results are not listed. Values without a mark were called inactive. The source made the active and inactive calls. The call rests on the fitted dose curve; in most records, active means well fitted cell-killing curve with a large enough effect; inconclusive means small, poorly fitted or top-dose-only effect, or effect the other way; inactive means no such curve, though single readings can be large or run the other way.

The nature of experiment [1]: Viability qHTS for spleen associated tyrosine kinase inhibitor (SYKi) naive MV4-11 cells (AID 1963823). Further: nearly all actives have a fitted effect of over 40% in size. In short, it runs like this:
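Compounds were dispensed acoustically onto plates, MV4-11 cells (SYKi-naive) added at 500 per well, and plates incubated 72 hr at 37 C. CellTiter-Glo was added and luminescence measured after 10 min.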
On the technique in general: In qHTS, concentration-response curves come from the screen itself.

Experiment [2] can be described thus: Viability qHTS for spleen associated tyrosine kinase inhibitor (SYKi) drug resistant MV4-11 cells (AID 1963824). Further: nearly all actives have a fitted effect of over 35% in size. In a few lines:
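SYK inhibitor-resistant MV4-11 AML cells, 500 per well, added to predispensed compounds and incubated 72 hr at 37 C, 5% CO2. Viability measured by CellTiter-Glo luminescence after 10 min at room temperature.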
Potency means the concentration at half of the fitted maximal effect.

With `COc1ccc2[nH]c3c(-c4cccc5ccccc45)nccc3c2c1`, the Potency in experiment [1] is 651 nM (active); in experiment [2] it was 820 nM (active).

With `Oc1ccc(CNc2ccccc2F)c2cccnc12`, the figures for the Potency in experiment [1] and in experiment [2] were 2910 nM (active) and 4610 nM (active), respectively.

`Cc1occc(=O)c1O[C@@H]1O[C@H](COC(=O)CC(C)(O)CC(=O)O)[C@@H](O)[C@H](O)[C@H]1O` (stereo partly drawn): the Potency entry in experiment [1] and in experiment [2] was “inactive” in each case.

With `O=C(O)CCc1cccc(O[C@@H]2O[C@H](CO)[C@@H](O)[C@H](O)[C@H]2O)c1O`, the Potency entry in experiment [1] and in experiment [2] was “inactive” in each case.

With `Cn1cc(C2=C(c3coc4ccccc34)C(=O)NC2=O)c2cc(Br)ccc21`, the results for the Potency in experiment [1] and in experiment [2] were 14600 nM (active) and 7310 nM (active), respectively.

On to `Cc1cc(O)cc(O[C@@H]2O[C@H](CO)[C@@H](O)[C@H](O)[C@H]2O)c1`, for which the Potency entry in experiment [1] and in experiment [2] was “inactive” each time.

On to `NC1(C(=O)NC(CCO)c2ccc(Cl)cc2)CCN(c2ncnc3[nH]ccc23)CC1` (stereo not drawn), for which the Potency was 2310 nM (active) in experiment [1] and 4110 nM (active) in experiment [2].

For the molecule `CCN(CC)CC1CCN(c2ncc3ncnc(Nc4ccc(F)c(Cl)c4)c3n2)CC1`, the Potency in experiment [1] and in experiment [2] was 2910 nM (active) in each case.

In the case of `COC1=CC(=O)O/C1=C(/OC)[C@@H]1O[C@H]1c1ccccc1`, the Potency was 23100 nM (active) in experiment [1] and 10300 nM (active) in experiment [2].

Consider `O=C1c2ccccc2-c2nc3nnnn3nc21` (tested in a mixture with another compound), for which the values for the Potency in experiment [1] and in experiment [2] were 92 nM (active) and 103 nM (active), respectively.

For the molecule `CC(=O)C1=C(O)C=C2Oc3c(C(C)=O)c(O)c(C)c(O)c3[C@]2(C)C1=O`, the Potency entry in experiment [1] and in experiment [2] was “inactive” each time.

In the case of `CC1=C(COC2OC(CO)C(O)C(O)C2O)C(C(CO)C(=O)O)CC1` (stereo not drawn), the Potency entry in experiment [1] and in experiment [2] was “inactive” throughout.

`CC(C)(Cc1nc(-c2ccc(O)cn2)no1)C(=O)NC1=C(C(=O)O)CCCC1`: the Potency entry in experiment [1] and in experiment [2] was “inactive” each time.

On to `CC1(C)CC[C@]23CO[C@@]4(CCC5[C@@]6(C)CC[C@H](O[C@@H]7OC[C@H](O[C@@H]8O[C@H](CO)[C@@H](O)[C@H](O)[C@H]8O[C@@H]8OC[C@@H](O)[C@H](O)[C@H]8O)[C@H](O)[C@H]7O)[C@@](C)(CO)C6CC[C@@]5(C)[C@]4(C)CC2=O)[C@@H]3C1` (stereo partly drawn), for which the Potency in experiment [1] is 3100 nM (active); in experiment [2], 4910 nM (active).

Regarding `COc1cc(C(O)C2COC(c3ccc(OC4OC(CO)C(O)C(O)C4O)c(OC)c3)C2CO)ccc1O` (stereo not drawn), in experiment [1], the Potency is 4470 nM (active). In experiment [2], the Potency entry was “inactive”.

For `COC(=O)C1=COC(OC2OC(CO)C(O)C(O)C2O)C2C(COC(=O)/C=C/c3ccc(O)c(O)c3)C(O)C(O)C12` (stereo not drawn), the Potency entry in experiment [1] and in experiment [2] was “inactive” throughout.

For `CC(C)(O)C(O)C(=O)OCc1ccc(O[C@@H]2O[C@H](CO)[C@@H](O)[C@H](O)[C@H]2O)cc1` (stereo partly drawn), the Potency result in experiment [1] and in experiment [2] was “inactive” each time.

For the molecule `C=C[C@H]1[C@H](O[C@@H]2O[C@H](CO)[C@@H](O)[C@H](O)[C@H]2O)OC=C2C(=O)OCC[C@]21O`, the Potency entry in experiment [1] and in experiment [2] was “inactive” throughout.

On to `CC(C)CN(CC(=O)N(CCCN1CCCC1=O)CC(N)=O)C(=O)CNCCc1ccccc1F`, for which the Potency entry in experiment [1] and in experiment [2] was “inactive” each time.

`Cc1ccc(NC(=O)c2cccc(C(C)(C)C#N)c2)cc1Nc1ccc2ncn(C)c(=O)c2c1`: the Potency is 1180 nM (active) in experiment [1] and 1480 nM (active) in experiment [2].

For the molecule `O=C(/C=C\n1cnc(-c2cc(C(F)(F)F)cc(C(F)(F)F)c2)n1)N1CC(F)(F)C1`, the figures for the Potency in experiment [1] and in experiment [2] were 366 nM (active) and 731 nM (active), respectively.

Turning to `C/C=C/C=C/C=C/C(=O)O[C@@H]1[C@@H](OC)C2=C(C(=O)N(C(C)C(=O)O)C2)[C@@]2(C)CCCC(C)(C)[C@H]12` (stereo partly drawn), the Potency result in experiment [1] and in experiment [2] was “inactive” throughout.

Consider `O=C(OC[C@H]1O[C@@H](Oc2ccccc2COC(=O)C2(O)C=CCCC2O)[C@H](O)[C@@H](O)[C@@H]1O)c1ccccc1` (stereo partly drawn), for which the Potency entry in experiment [1] and in experiment [2] was “inactive” in each case.

Regarding `COc1cc(C(C)=O)ccc1O[C@@H]1O[C@H](CO[C@@H]2OC[C@@H](O)[C@H](O)[C@H]2O)[C@@H](O)[C@H](O)[C@H]1O`, the Potency result in experiment [1] and in experiment [2] was “inactive” in each case.

Consider `C=C1C(=O)O[C@@H]2/C=C(/C)[C@@H](OC(C)=O)C/C=C(\C)C[C@@H](OC(=O)/C(=C/CO)CO)[C@@H]12`, for which the figures for the Potency in experiment [1] and in experiment [2] were 3990 nM (active) and 3550 nM (active), respectively.

As to `CCCCCc1ccc(/C=C/[C@H](O)[C@@H](CO)NC)cc1`, the Potency is 11600 nM (active) in experiment [1] and 20600 nM (active) in experiment [2].

On to `C/C=C(\C)C(=O)OC[C@H]1O[C@H](O[C@H]2O[C@H](CO)[C@@H](O)[C@H](O)[C@H]2O[C@@H]2O[C@H](CO)[C@@H](O)[C@H](O)[C@H]2O)[C@H](O[C@@H]2O[C@H](CO)[C@@H](O)[C@H](O)[C@H]2O)[C@@H](O)[C@@H]1O`, for which the Potency entry in experiment [1] and in experiment [2] was “inactive” throughout.

As for `CC(=O)O[C@@H]1[C@H](O[C@@H]2O[C@H](CO)[C@@H](O)[C@H](O)[C@H]2O)[C@@H](O[C@@H]2O[C@@H](C)[C@H](O)[C@@H](O[C@@H]3O[C@H](CO)[C@@H](O)[C@H](O)[C@H]3O)[C@H]2O)[C@H](OC(=O)C23CCC4(C)C(=CCC5C6(C)CC(O)C(O[C@@H]7O[C@H](C(=O)O)[C@@H](O)[C@H](O)[C@H]7O)C(C)(C(=O)O)C6CCC54C)C2CC(C)(C)CC3O)O[C@@H]1C` (stereo partly drawn), the viability (% of control) in experiment [1] was 92% [at 9.25 µM]. The viability, % of control in experiment [2] is 102% [at 9.25 µM].

`CC1CC(=O)[C@]2(O)C(C(=O)OCCc3ccc(O)c(O)c3)=CO[C@@H](O[C@@H]3O[C@H](CO)[C@@H](O)[C@H](O)[C@H]3O)[C@H]12` (stereo partly drawn): the Potency result in experiment [1] and in experiment [2] was “inactive” throughout.

`CC1(C)CC[C@]2(C(=O)O)CC[C@]3(C)C(=CCC4[C@@]5(C)C[C@@H](O)[C@H](O)C(C)(C)C5CC[C@]43C)[C@@H]2[C@@H]1O` (stereo partly drawn): the Potency entry in experiment [1] and in experiment [2] was “inactive” each time.

`C=C1C(=O)O[C@H](CCC)[C@H]1C(=O)O`: the Potency result in experiment [1] and in experiment [2] was “inactive” each time.

Turning to `CC(C#N)C(C)O[C@@H]1O[C@H](CO)[C@@H](O)[C@H](O)[C@H]1O` (stereo partly drawn), the Potency entry in experiment [1] and in experiment [2] was “inactive” each time.

For the molecule `CN1CCN(C(=O)c2ccc(Nc3nccc(-c4cccs4)n3)cc2Cl)CC1`, the values for the Potency in experiment [1] and in experiment [2] were 731 nM (active) and 2060 nM (active), respectively.

Consider `CC(C)CC(=O)O[C@@H]1OC=C(CO[C@@H]2O[C@H](CO)[C@@H](O)[C@H](O)[C@H]2O)[C@H]2[C@@H]3O[C@H]3[C@@](O)(CO)[C@@H]12`, for which the Potency result in experiment [1] and in experiment [2] was “inactive” throughout.

For `C=C1C(=O)O[C@@H]2[C@H]1CC[C@H](C)C(CCC(=O)O)C2(C)O` (stereo partly drawn), the figures for the Potency in experiment [1] and in experiment [2] were 5800 nM (active) and 2310 nM (active), respectively.

With `CN1CCN(C(=O)c2ccc3cc(CCNc4ncnc5ccc(C#N)cc45)ccc3c2)CC1`, the Potency is 920 nM (active) in experiment [1] and 461 nM (active) in experiment [2].

Regarding `O=C(O)C[C@H]1CCC(=O)[C@@H]1C/C=C\CCO`, the Potency entry in experiment [1] and in experiment [2] was “inactive” in each case.

For `CCCCCCCCCCCCCCCCC(C(=O)O)C(O)(CC(=O)O)C(=O)O` (stereo not drawn), the Potency entry in experiment [1] and in experiment [2] was “inactive” in each case.

Turning to `c1ccc(Cc2ncc3c(n2)CCNCC3)cc1`, the Potency entry in experiment [1] and in experiment [2] was “inactive” each time.

With `CC1(C)O[C@@]2(C)CC[C@@H]1C[C@@H]2OC1OC(CO)C(O)C(O)C1O` (stereo partly drawn), the Potency entry in experiment [1] and in experiment [2] was “inactive” in each case.

Consider `C=C(CCO)C(=O)OCC1OCC(OC(=O)C(=C)CCO[C@@H]2O[C@H](CO)[C@@H](O)[C@H](O)[C@H]2O)C(O)C1O` (stereo partly drawn), for which the Potency result in experiment [1] and in experiment [2] was “inactive” in each case.

On to `CC(C)C(CO)Nc1nc(Nc2cc(N)cc(Cl)c2)c2ncn(C(C)C)c2n1` (stereo not drawn), for which the Potency in experiment [1] is 517 nM (active); in experiment [2] it was 820 nM (active).

For the molecule `COc1cc(N2CCOCC2)ccc1Nc1ncc(F)c(Nc2ccccc2NS(C)(=O)=O)n1`, the Potency is 1640 nM (active) in experiment [1] and 2590 nM (active) in experiment [2].

In the case of `CC(C)CN(C[C@@H](O)[C@H](Cc1ccccc1)NC(=O)O[C@@H]1CO[C@H]2OCC[C@H]21)S(=O)(=O)c1ccc(N)cc1`, the Potency result in experiment [1] and in experiment [2] was “inactive” in each case.

Turning to `c1ccc2c(-c3cnn4cc(-c5ccc(OCCN6CCOCC6)cc5)cnc34)ccnc2c1`, the Potency in experiment [1] is 1020 nM (active); in experiment [2], 1440 nM (active).

Regarding `CC1=C2CC(=O)C(C)CC/C=C(\C)CC2(O)OC1=O` (stereo not drawn), the Potency result in experiment [1] and in experiment [2] was “inactive” in each case.

As to `O=C(NCCN1CCC(n2c(=O)[nH]c3ccccc32)CC1)c1cc2cc(F)ccc2[nH]1`, the Potency in experiment [1] and in experiment [2] was 18400 nM (active) each time.

Regarding `COc1cc([C@H]2c3cc(O)c(OC)cc3C[C@@H](CO[C@@H]3O[C@H](CO)[C@@H](O)[C@H](O)[C@H]3O)[C@@H]2CO)ccc1O`, the Potency result in experiment [1] and in experiment [2] was “inactive” each time.

As for `CC(C)C1(O[C@@H]2O[C@H](CO)[C@@H](O)[C@H](O)[C@H]2O)CC=C(CO)CC1` (stereo partly drawn), the Potency entry in experiment [1] and in experiment [2] was “inactive” throughout.

The record behind these values is PubChem BioAssay (NCATS).
